# Data from PubChem BioAssay AID504660 (National Center for Advancing Translational Sciences (NCATS), 2011).
# Values joined by “and” are separate entries in the source; they are usually repeats but may differ in a detail not shown here. Equal values may be shown once. In all, about 360,000 compounds went through this assay and about 3,700 (1%) were called active. No stated cut-off is given here; in the data, active means activation above about 30%; inactive means the rest. Many of the other results were omitted from the sample, so actives are more common in it than they were.
# Biological target: D(1A) dopamine receptor (Homo sapiens) (UniProt P21728)
# Assay: Allosteric Agonists of the Human D1 Dopamine Receptor: qHTS; further: 0% is about no effect
# Conditions: HEK293 T-REx D1 cells, calcium flux, agonist mode; at 2 µM; active compounds read high
# Procedure, shortened: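 Tetracycline-induced HEK293 TREx D1 cells, force-coupled to calcium signalling, were dye-loaded with a no-wash calcium kit. Compound was pin-added after a 10 s baseline. Fluorescence was read kinetically at 1 cycle/s for 180 s, with calcium rises flagged as agonism.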
# D(1A) dopamine receptor (Homo sapiens), sequence (P21728 whole entry, looked up): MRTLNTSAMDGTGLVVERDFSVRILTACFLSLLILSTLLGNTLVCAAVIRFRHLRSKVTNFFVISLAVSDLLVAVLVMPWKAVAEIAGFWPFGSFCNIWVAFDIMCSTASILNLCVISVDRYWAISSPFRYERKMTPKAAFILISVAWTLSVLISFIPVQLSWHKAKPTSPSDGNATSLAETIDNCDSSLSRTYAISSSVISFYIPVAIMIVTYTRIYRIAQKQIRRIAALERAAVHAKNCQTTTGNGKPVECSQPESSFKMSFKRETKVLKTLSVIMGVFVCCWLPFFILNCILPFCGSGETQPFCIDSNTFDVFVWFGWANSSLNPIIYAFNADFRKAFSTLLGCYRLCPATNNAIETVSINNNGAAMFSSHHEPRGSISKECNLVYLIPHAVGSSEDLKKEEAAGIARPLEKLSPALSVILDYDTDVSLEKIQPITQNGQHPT
row,Compound,activation
1,O=S(=O)(NCC(c1ccco1)N1CCOCC1)c1cc(F)ccc1F (centres undefined),-2.87% (inactive)
2,Cc1ccccc1CNC(=O)Cn1c(C)c2cnn(-c3ccccc3)c(=O)c2c1C,3.52% (inactive)
3,Cc1ccc(NC(=O)c2ccc(CN3CC(=O)N4CCCCC4C3=O)cc2)c(Cl)c1 (centres undefined),1.1% (inactive)
4,Cc1ccc(C(=O)CC2(O)C(=O)N(CCc3ccccc3)c3ccc(Br)cc32)cc1 (centres undefined),9.1% (inactive)
5,COc1cc(OC)cc(C(=O)N[C@H](C(=O)OCC(=O)NC(C)c2ccccc2)C(C)C)c1 (some centres undefined),119% (active)
6,COc1ccccc1NC(=O)C(=O)c1cc(C)n(-c2ccccc2F)c1C,1.84% (inactive)
7,CN(c1ccccc1)S(=O)(=O)c1cccc(C(=O)NNC(=O)c2ccncc2)c1,0.604% (inactive)
8,COC(=O)c1scc(-c2ccccc2)c1S(=O)(=O)Nc1ccccc1,3.73% (inactive)
9,CC(=O)c1c(C)n(S(=O)(=O)c2ccc(Cl)cc2)c2ccc(NS(=O)(=O)c3ccc(Cl)cc3)cc12,2.47% (inactive)
10,Cc1ccc(-c2noc(CSc3nnc(-c4ccc(Cl)cc4)n3C)n2)cc1,-2.32% (inactive)
11,CCOC(=O)c1cc(NC(=O)SCC(=O)O)c(C)nc1C,1.84% (inactive)
12,Cc1cc(C)cc(NS(=O)(=O)c2cc3c(cc2C)NC(=O)CO3)c1,3.6% (inactive)
13,COc1ccc(N2CCN(C(=O)CSCc3nc(-c4ccccc4Cl)oc3C)CC2)cc1,7.67% (inactive)
14,CN(C)CCCNC(=S)N1CCC(c2nc3ccccc3[nH]2)CC1,-0.699% (inactive)
15,Cc1cccc(OCCSc2nc3ccc(NC(=O)COc4ccccc4C)cc3s2)c1,14.8% (inactive)
16,CCOc1ccc(CN2CCCN(C)CC2)cc1,1.05% (inactive)
17,CCN(CC)C(=O)CSc1nc2cc3c(cc2c(=O)n1CCCC(=O)NCc1ccc2c(c1)OCO2)OCO3,0.699% (inactive)
18,CC(C)CC(NS(=O)(=O)c1ccc2c(c1)oc(=O)n2C)C(=O)NCc1ccccc1Cl (centres undefined),3.12% (inactive)
19,CCOC(=O)c1[nH]c(C)c(CCC(=O)NCc2ccccc2C)c1C,-0.942% (inactive)
20,CCc1ccc(C2CC(=O)c3c([nH]c(C(=O)OCc4ccc(C)cc4)c3C)C2)cc1 (centres undefined),3.18% (inactive)
21,O=C(NNC(=S)NC(=O)c1cn(-c2ccccc2)nc1-c1ccccc1)c1ccncc1,6.27% (inactive)
22,COCCNc1nc(N)c([N+](=O)[O-])c(N2CCCCCC2)n1,2.99% (inactive)
23,COc1cc(CNCc2ccc(OC)c3ccccc23)cc(OC)c1OC,36.9% (active)

row,Compound,activation
1,Cc1ccc(NC(=O)C2CCCN2S(=O)(=O)c2cccc3cccnc23)c(C)c1 (centres undefined),-0.331% (inactive) and 2.62% (inactive)
2,CC(C)(C)c1ccc(Oc2ccc(N)cc2)cc1,5.93% (inactive)
3,O=C(CNC(=O)c1ccc(Br)o1)NCC1CCCO1 (centres undefined),0.969% (inactive)
4,Cc1ccccc1NC(=O)CSC1=NCCN1,1.9% (inactive)
5,Cc1ccc2[nH]cc(CCNC(=O)C3CCCCC3)c2c1,5.96% (inactive)
6,Cc1ccc(O)c(/C=N/NC(=O)COc2ccc3c(C)cc(=O)oc3c2)c1,3.75% (inactive)
7,Cc1ccc(CN2CCC(CNC(=O)c3cnn(-c4ccc(C)cc4)c3C3CCN(C(=O)OC(C)(C)C)CC3)CC2)cc1,33.1% (active)
8,CCN(CC(=O)Nc1c(F)cccc1F)C(=O)c1ccc(S(=O)(=O)N2CCCCC2)cc1,-0.0233% (inactive)
9,CCc1ccc(NC(=O)c2cc(S(=O)(=O)N3CCCC(C)C3)cn2C)cc1 (centres undefined),3.74% (inactive)
10,CCCn1c(C)cc(/C=C(\C#N)C(=O)OCC(=O)N(C)c2c(N)n(Cc3ccccc3)c(=O)[nH]c2=O)c1C,1.98% (inactive)
11,COc1ccc(CCNC(=O)c2ccc(CS(=O)(=O)c3ccc(Br)cc3)o2)cc1OC,17.3% (inactive)
12,CCc1nc2ccc(C(=O)N3CCN(c4cc(Cl)ccc4C)CC3)cc2nc1CC,5.95% (inactive)
13,COc1ccc(C)cc1NC(=O)C(OC(=O)c1cccc(S(=O)(=O)N(C)c2ccccc2)c1)c1ccccc1 (centres undefined),0.857% (inactive)
14,Fc1cccc(-n2ncc3c2ncn2nc(-c4ccccc4Cl)nc32)c1,-0.538% (inactive)
15,COc1ccc(Cl)cc1NC(=O)c1sc2nc3c(cc2c1N)CN(C)CC3,5% (inactive)
16,COc1ccc(OCCCn2cccc2/C=C2/C(=N)N3OC(C)=CC3=NC2=O)cc1,1.18% (inactive)
17,Cc1ccc(O)c(NC(=O)CCS(=O)(=O)c2nc(-c3ccc4c(c3)OCO4)cc(C(F)(F)F)n2)c1,5.29% (inactive)
18,CC1Cc2cc(S(=O)(=O)CCC(=O)NCc3ccc(Cl)cc3)ccc2N1C(=O)C1CC1 (centres undefined),14% (inactive)
19,CCCn1c2ccccc2c2cnn(CC(=O)NCCCN3CCCCC3CC)c(=O)c21 (centres undefined),2.1% (inactive) and -0.646% (inactive)
20,O=C(/C=C/c1ccc(OCc2c(F)cccc2Cl)cc1)N1CCOCC1,59.7% (active)
21,CCc1ccc(CNCc2c(C(=O)O)n(Cc3ccc(F)cc3Cl)c3cc(OC)ccc23)cc1,0.499% (inactive)
22,Cc1cc2oc(C(=O)N(Cc3ccc(Cl)cc3)Cc3ccco3)c(C)c2cc1Cl,18.5% (inactive)
23,Cc1ccccc1N/C(SCc1ccc(Cl)cc1)=C(/C#N)C(N)=O,3.17% (inactive)

row,Compound,activation
1,CO/N=C(/CS(=O)(=O)c1ccc(Br)cc1)c1ccc(OC)cc1,0.348% (inactive)
2,CCOC(=O)/C(C#N)=C/c1ccc(N2CCN(Cc3ccccc3)CC2)cc1,46.5% (active)
3,CCOc1ccc(CNC(=O)c2ccc(CS(=O)c3ccccc3)o2)cc1 (centres undefined),0.22% (inactive)
4,CCOc1cccc2c1N[C@@H](c1ccc(C(=O)O)cc1)[C@H]1CC=C[C@@H]21,7.61% (inactive)
5,CCOc1ccc(N(CC)S(=O)(=O)N2CCCC(C(=O)NCc3ccc(SC)cc3)C2)cc1 (centres undefined),15.3% (inactive)
6,CCN1CCN(CCNC(=O)c2ccc(/C=C3/Sc4ccccc4N(Cc4cccc(C)c4)C3=O)cc2)CC1,48.6% (active)
7,Cc1cc2n(n1)C(c1cc(C(C)(C)C)c(O)cc1O)Nc1ccccc1-2 (centres undefined),38.8% (active)
8,CCOC(=O)c1cc2c(=O)n3ccccc3nc2n(CC2CCCO2)c1=NC(=O)c1ccc(C(C)(C)C)cc1 (centres undefined),2.73% (inactive)
9,CC1(C(=O)NCCc2c[nH]c3ccccc23)C=CC2(CCCCC2)N1C(=O)c1ccccc1 (centres undefined),-1.33% (inactive)
10,Cc1cc(C)cc(NC(=O)N(C)Cc2ccccc2)c1,2.04% (inactive)
11,CCOC(=O)c1c(C)[nH]c(C)c1S(=O)(=O)NCC(=O)NCc1cccc(C)c1,6.99% (inactive)
12,Cc1ccccc1NC(=O)Cn1c(=O)n(CC2CCC(C(=O)NCCc3ccccc3)CC2)c(=O)c2ccccc21 (centres undefined),0.988% (inactive)
13,COc1ccc(C(=O)NC(=O)CSc2nnc(-c3ccco3)n2-c2ccccc2)cc1,1% (inactive)
14,Cc1cccc(NC(=O)Cn2c(=O)n(Cc3ccccc3)c(=O)c3c(C)c(C)sc32)c1,1.32% (inactive)
15,Cc1cccc(CN2CCC(CNC(=O)Nc3ccc(F)c(Cl)c3)CC2)c1,42.5% (active)
16,Cc1nn(C)c(C)c1Sc1ccccc1N,37.1% (active)
17,CCn1cc(C(=O)OCC(=O)Nc2cc(C)cc(C)c2)c(=O)c2ccc(C)nc21,-2.27% (inactive)
18,CCOc1ccc(Nc2oc(/C=C/c3ccc(F)cc3)nc2C#N)cc1,-0.316% (inactive)
19,CCCn1c2ccccc2c2cnn(CC(=O)NCCCOC(C)C)c(=O)c21,-0.0904% (inactive)
20,Cc1ccc(-n2ncc3c(N4CCC(C(N)=O)CC4)ncnc32)cc1,-2.06% (inactive)
21,Cc1ccc(S(=O)(=O)N2[C@@H](c3cccc(Cl)c3)C(C(=O)O)=CC[C@H]2c2ccc(Cl)c(Cl)c2)cc1,43.2% (active)
22,CCNS(=O)(=O)c1cc(-c2nnc(Nc3cccc(C(F)(F)F)c3)c3ccccc23)ccc1C,4.19% (inactive)
23,CCOc1ccc(C(=O)Nc2nccs2)cc1[N+](=O)[O-],6.87% (inactive)

row,Compound,activation
1,COc1ccc(S(=O)(=O)NCc2cccn2Cc2cccc(C)c2)cc1,23.9% (inactive)
2,Cc1cc(C)c(/C=C2\C(=O)Nc3ccccc32)[nH]1,92.6% (active)
3,Cc1ccc(NC(=O)CN2C(=O)NC(C)(c3ccc(Cl)cc3)C2=O)c(Br)c1 (centres undefined),37.2% (active)
4,Cc1cccc(C(CC(=O)NCC2(c3ccccc3)CCCC2)c2ccccc2)c1O (centres undefined),2.41% (inactive)
5,CCCC(C)C(=O)Nc1ccc(NC(C)=O)cc1 (centres undefined),2.66% (inactive)
6,CCCCN(CC)C(=O)c1ccc2c(c1)OCO2,4.54% (inactive)
7,CCCN1CN=C(NS(=O)(=O)c2ccc(NC(C)=O)cc2)NC1,-0.217% (inactive)
8,CCCCCOc1ccc(CSC2=NCCN2)cc1[N+](=O)[O-],42.9% (active)
9,Cc1cc(C)c2nc3nc(C)cc(C)c3c(N)c2c1,31% (active)
10,CCN(CC)c1ccc2oc(=O)c(C)nc2c1,192% (active)
11,CC(=O)c1c(Nc2ccccc2)sc(C(=O)c2ccccc2)c1C,5.07% (inactive)
12,COc1cc(C(=O)NCc2ccc(-n3cccc3)cc2)cc(OC)c1OC,4.24% (inactive)
13,O=C(Nc1ccc(O)c(-c2nc3ccccc3o2)c1)c1ccc(-c2cccc(Cl)c2)o1,0.486% (inactive)
14,O=S(=O)(NC1CC1)c1ccc2c3c(cccc13)CC2,2.42% (inactive)
15,CCOc1ccc(C(O)Cn2c(=N)n(CCN3CCCCC3)c3ccccc32)cc1 (centres undefined),0.859% (inactive)
16,COc1ccc(-c2nn3c(-c4ccc(OC)cc4)nnc3c3ccccc23)cc1,-0.437% (inactive)
17,C=CCSc1nsc(NC(=O)Nc2cccc(C(C)=O)c2)n1,34.2% (active)
18,Cc1ccc(S(=O)(=O)N2CCCCC2)cc1NC(=O)c1cccnc1,4.22% (inactive)
19,Cc1ccc(OCC(=O)Nc2ccc(OCc3cc(=O)n4c(C)csc4n3)cc2)cc1C,5.64% (inactive)
20,CC(=O)c1c(C)[nH]c(C(=O)COC(=O)c2cccc(S(=O)(=O)N(C)c3ccccc3)c2)c1C,31.9% (active)
